Broadly, the AC50 is the concentration giving half of the maximal activity seen.

The record followed here is PubChem BioAssay (EPA / NIEHS).

Experiment [1] in a line: ATG_E_Box_CIS: Attagene CIS-FACTORIAL HepG2 Assay for human Enhancer Box (E-box) (AID 2282936). The settings on record: HepG2 E-box cis-reporter transcription, actives raise or lower the signal. The method in brief:
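Measured 24 h post-dosing in HepG2 cells transfected with multiple cis-regulated reporter units, signal being reporter mRNA induction detected by fluorescent RT-PCR with capillary electrophoresis; gain or loss fitted against DMSO.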

Experiment [2] is described as follows: ATG_M_61_CIS: Attagene CIS-FACTORIAL HepG2 Assay for M61 Transcription Factor (Internal Marker) (AID 2282937). The settings on record: HepG2 Attagene CIS-FACTORIAL M61 internal marker reporter; actives raise or lower the signal. Put shortly: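 This endpoint serves as an internal background control within a multiplexed HepG2 cis-reporter panel. Cells are exposed for 24 h; reporter mRNA is amplified, fluorescently labelled and sized by capillary electrophoresis, with DMSO as negative control.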

Experiment [3] in a line: ATG_EGR_CIS: Attagene CIS-FACTORIAL HepG2 Assay for human Early Growth Response 1 (EGR1) (AID 2282938). The settings on record: HepG2 Attagene CIS-FACTORIAL EGR reporter mRNA; actives raise or lower the signal. Put shortly: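 HepG2, transient MRTU transfection (cis promoters), 24 h compound. RNA → RT (oligo-dT) → PCR → 6-FAM labelling → HpaI cut → CE fluorescence. Bidirectional fit, DMSO baseline.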

The nature of experiment [4]: ATG_M_19_CIS: Attagene CIS-FACTORIAL HepG2 Assay for M19 Transcription Factor (Internal Marker) (AID 2282939). The settings on record: HepG2 Attagene CIS-FACTORIAL M19 internal marker reporter; actives raise or lower the signal. The method in brief: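 Transfect HepG2 with MRTU reporter library → dose chemical, 24 h → isolate total RNA, reverse-transcribe with oligo(dT) → PCR, 6-FAM label, HpaI cut (2 h, 37 C) → capillary electrophoresis. Bidirectional fit vs DMSO.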

Experiment [5] is described as follows: ATG_ERE_CIS: Attagene CIS-FACTORIAL HepG2 Assay for Estrogen Response Element (ERE) (AID 2282940). Conditions: HepG2 ERE cis-reporter, Attagene RNA transcript; actives raise or lower the signal. Put shortly: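 Transient MRTU transfection of human HepG2; cis-element promoters; 24 h dosing; total RNA → RT (oligo dT) → PCR → 6-FAM primer extension → HpaI digest → CE fluorescence. Bidirectional fit, DMSO baseline.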

A short description of experiment [6]: ATG_Ets_CIS: Attagene CIS-FACTORIAL HepG2 Assay for human Erythroblast Transformation Specific (ETS) (AID 2282941). Conditions: HepG2 ETS cis-reporter transcription, actives raise or lower the signal. The method in brief:
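Multiplexed reporter transcript profiling: HepG2, 24 h treatment, total RNA to cDNA, PCR, 6-FAM labelling, HpaI cut, capillary electrophoresis. Gain- or loss-of-signal fitted against DMSO.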

Experiment [7] addresses Hepatocyte nuclear factor 3-beta (Homo sapiens) (UniProt Q9Y261). Nature of the experiment: ATG_FoxA2_CIS: Attagene CIS-FACTORIAL HepG2 Assay for human Forkhead box A2 (FOXA2) (AID 2282942). Conditions: HepG2 cis-reporter transcription factor activity, 24 h; actives raise or lower the signal. The method in brief: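 Cells: HepG2, transient multiplex reporter transfection. Exposure 24 h. Detection: reporter-specific RT-PCR, fluorescent labelling, restriction digest, capillary electrophoresis. Analysis: bidirectional curve fit, DMSO as negative control.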

Experiment [8] can be described thus: ATG_FoxO_CIS: Attagene CIS-FACTORIAL HepG2 Assay for human Forkhead box O (FoxO) (AID 2282943). The settings on record: HepG2 Attagene cis-reporter, FoxO element, mRNA; actives raise or lower the signal. Put shortly: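 Values reflect reporter mRNA induction or loss in HepG2 cells 24 h post-dosing, fitted bidirectionally with DMSO as negative control and baseline. Detection used RT-PCR and fluorescence capillary electrophoresis.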

Experiment [9] in a line: ATG_GATA_CIS: Attagene CIS-FACTORIAL HepG2 Assay for human GATA Binding Protein (AID 2282944). Conditions: HepG2 GATA cis-element reporter, Attagene multiplex mRNA; actives raise or lower the signal. The method in brief:
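Transient MRTU transfection, HepG2, 24 h compound exposure. Total RNA → oligo(dT) RT → PCR → 6-FAM primer extension → HpaI cut → CE. Bidirectional fit vs DMSO.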

A short description of experiment [10]: ATG_GLI_CIS: Attagene CIS-FACTORIAL HepG2 Assay for human Zinc Finger Protein GLI1 (AID 2282945). The settings on record: HepG2, Attagene cis-factorial reporter mRNA, GLI element; actives raise or lower the signal. Put shortly:
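HepG2 cells transiently transfected with cis-promoter multiplexed reporter units report endogenous transcription factor activity. After 24 h chemical exposure, reporter mRNA was quantified by RT-PCR, 6-FAM labelling, HpaI digestion and capillary electrophoresis, with bidirectional fitting against DMSO.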

Experiment [11] in a line: ATG_GRE_CIS: Attagene CIS-FACTORIAL HepG2 Assay for human Glucocorticoid Response Elements (GRE) (AID 2282947). Conditions: HepG2 GRE cis-reporter, Attagene multiplex mRNA; actives raise or lower the signal. The method in brief: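 HepG2, transient cis-reporter transfection, 24 h. Reporter mRNA: RT-PCR then CE, fluorescence. Fit both directions vs DMSO.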
The nature of experiment [12]: ATG_ISRE_CIS: Attagene CIS-FACTORIAL HepG2 Assay for human Interferon Regulatory Factor 1 (IRF1) binding to an Interferon-Stimulated Response Element (ISRE) (AID 2282948). The settings on record: HepG2 ISRE cis-reporter (Attagene), mRNA transcription readout; actives raise or lower the signal. The method in brief:
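Signal reflects induction or loss of ISRE-linked reporter mRNA in transiently transfected HepG2 cells after a 24 h treatment, detected by fluorescent RT-PCR fragments on capillary electrophoresis and normalised to DMSO.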

A short description of experiment [13]: ATG_M_32_CIS: Attagene CIS-FACTORIAL HepG2 Assay for M32 Transcription Factor (Internal Marker) (AID 2282949).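 Note: background control marker of the multiplexed CIS panel rather than a real target.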 Conditions: HepG2 Attagene cis-factorial M32 reporter, mRNA; actives raise or lower the signal. Put shortly: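 Using DMSO as baseline, bidirectional curve fits were applied to reporter mRNA signals. These came from transiently transfected HepG2 cells exposed for 24 h, with RNA analysed by RT-PCR, FAM primer extension, HpaI digestion and CE.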

The nature of experiment [14]: ATG_M_06_CIS: Attagene CIS-FACTORIAL HepG2 Assay for M06 Transcription Factor (Internal Marker) (AID 2282950). Conditions: HepG2 Attagene CIS-FACTORIAL M06 internal marker reporter; actives raise or lower the signal. The method in brief:
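Read-out is fluorescence of labelled reporter cDNA fragments resolved by capillary electrophoresis after RT-PCR. Cells: HepG2 carrying transfected cis-promoter reporter units, treated 24 h. Gain or loss of signal fitted relative to DMSO.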

The target of experiment [15] is Hepatocyte nuclear factor 6 (Homo sapiens) (UniProt Q9UBC0). As to the kind of experiment: ATG_HNF6_CIS: Attagene CIS-FACTORIAL HepG2 Assay for human Hepatocyte Nuclear Factor 6 (HNF6) (AID 2282952). Conditions: HepG2 Attagene cis-factorial HNF6 reporter transcription; actives raise or lower the signal. Put shortly:
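Readout: fluorescent reporter-transcript fragments resolved by capillary electrophoresis after RT-PCR, reflecting endogenous factor activity in transfected HepG2. Exposure 24 h. Gain or loss of signal fitted bidirectionally against DMSO.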

The target of experiment [16] is Heat shock factor protein 1 (Homo sapiens) (UniProt Q00613). As to the kind of experiment: ATG_HSE_CIS: Attagene CIS-FACTORIAL HepG2 Assay for human Heat Shock Transcription Factor 1 (HSE) (AID 2282953). The settings on record: HepG2 HSE cis-reporter, Attagene RNA transcription; actives raise or lower the signal. The method in brief:
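HepG2, transient MRTU transfection, cis-promoter reporters (endogenous TF activity). 24 h compound. RNA → oligo(dT) RT → PCR → 6-FAM primer extension → HpaI cut → CE. Bidirectional fit vs DMSO.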

The nature of experiment [17]: ATG_MRE_CIS: Attagene CIS-FACTORIAL HepG2 Assay for human Metal Responsive Element (MRE) (AID 2282954). Conditions: HepG2 MRE cis-reporter transcription, Attagene multiplex; actives raise or lower the signal. The method in brief:
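Readout: capillary electrophoresis of 6-FAM-labelled, HpaI-digested RT-PCR reporter products. System: HepG2 cells carrying transient multiplexed cis reporters, dosed 24 h. Analysis: bidirectional fit, DMSO baseline.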

The target of experiment [18] is Paired box protein Pax-6 (Homo sapiens) (UniProt P26367). As to the kind of experiment: ATG_Pax6_CIS: Attagene CIS-FACTORIAL HepG2 Assay for human Paired Box 6 (PAX6) (AID 2282956). Conditions: HepG2 CIS-FACTORIAL PAX6 reporter transcription, RNA readout; actives raise or lower the signal. The method in brief: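 Values derive from bidirectional curve fitting of reporter mRNA signal relative to DMSO. HepG2 cells bearing transfected cis-regulated MRTUs were exposed for 24 h; transcripts were read by RT-PCR and capillary electrophoresis.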

Experiment [19] can be described thus: ATG_PBREM_CIS: Attagene CIS-FACTORIAL HepG2 Assay for human Phenobarbital-responsive Enhancer Module (PBREM) (AID 2282955). Conditions: HepG2 PBREM cis-reporter, Attagene multiplexed transcription; actives raise or lower the signal. The method in brief:
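HepG2, transient MRTU transfection, 24 h dosing; RNA → oligo(dT) RT → PCR → 6-FAM extension → HpaI → CE. Bidirectional fit vs DMSO.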

The target in experiment [20] is Hypoxia-inducible factor 1-alpha (Homo sapiens) (UniProt Q16665). Nature of the experiment: ATG_HIF1a_CIS: Attagene CIS-FACTORIAL HepG2 Assay for human Hypoxia Inducible Factor 1 (HIF1A) (AID 2282951). Conditions: HepG2 Attagene cis-factorial HIF1a reporter transcription; actives raise or lower the signal. The method in brief:
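HepG2, transient cis-reporter library, 24 h dosing. RNA → RT (oligo dT) → PCR → 6-FAM primer extension → HpaI → CE. Bidirectional curve fit vs DMSO.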

The source made the active and inactive calls. Rule for the calls: active = hit-call score of the fitted dose curve at least 0.9, where 1 is the maximum; inactive = score below 0.9.

Sequence of Paired box protein Pax-6 (Homo sapiens) (P26367 whole entry, looked up): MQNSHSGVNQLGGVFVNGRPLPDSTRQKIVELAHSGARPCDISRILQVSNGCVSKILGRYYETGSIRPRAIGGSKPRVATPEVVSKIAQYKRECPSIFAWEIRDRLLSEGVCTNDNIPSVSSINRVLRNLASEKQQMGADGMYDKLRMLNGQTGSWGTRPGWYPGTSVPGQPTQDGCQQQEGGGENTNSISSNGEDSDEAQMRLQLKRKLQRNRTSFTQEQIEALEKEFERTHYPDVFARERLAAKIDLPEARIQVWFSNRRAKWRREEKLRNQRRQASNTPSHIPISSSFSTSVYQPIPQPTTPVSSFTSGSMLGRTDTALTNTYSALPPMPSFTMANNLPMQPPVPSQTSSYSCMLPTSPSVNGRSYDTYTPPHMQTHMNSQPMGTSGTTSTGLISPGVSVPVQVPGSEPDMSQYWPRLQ
Sequence of Hepatocyte nuclear factor 6 (Homo sapiens) (Q9UBC0 whole entry, looked up, the tested form may be a part): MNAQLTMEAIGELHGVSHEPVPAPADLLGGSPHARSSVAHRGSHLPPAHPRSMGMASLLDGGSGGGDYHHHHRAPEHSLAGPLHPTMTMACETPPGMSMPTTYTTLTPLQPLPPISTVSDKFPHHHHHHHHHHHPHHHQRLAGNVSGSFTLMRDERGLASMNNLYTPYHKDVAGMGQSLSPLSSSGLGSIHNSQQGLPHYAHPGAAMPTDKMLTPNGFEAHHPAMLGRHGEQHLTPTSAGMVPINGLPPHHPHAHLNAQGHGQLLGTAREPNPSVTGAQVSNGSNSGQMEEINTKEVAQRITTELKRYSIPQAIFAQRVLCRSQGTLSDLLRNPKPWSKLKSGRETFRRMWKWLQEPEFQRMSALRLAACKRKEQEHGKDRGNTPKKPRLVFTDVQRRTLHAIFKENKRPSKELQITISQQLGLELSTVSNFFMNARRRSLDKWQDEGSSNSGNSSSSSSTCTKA
Sequence of Heat shock factor protein 1 (Homo sapiens) (Q00613 whole entry, looked up): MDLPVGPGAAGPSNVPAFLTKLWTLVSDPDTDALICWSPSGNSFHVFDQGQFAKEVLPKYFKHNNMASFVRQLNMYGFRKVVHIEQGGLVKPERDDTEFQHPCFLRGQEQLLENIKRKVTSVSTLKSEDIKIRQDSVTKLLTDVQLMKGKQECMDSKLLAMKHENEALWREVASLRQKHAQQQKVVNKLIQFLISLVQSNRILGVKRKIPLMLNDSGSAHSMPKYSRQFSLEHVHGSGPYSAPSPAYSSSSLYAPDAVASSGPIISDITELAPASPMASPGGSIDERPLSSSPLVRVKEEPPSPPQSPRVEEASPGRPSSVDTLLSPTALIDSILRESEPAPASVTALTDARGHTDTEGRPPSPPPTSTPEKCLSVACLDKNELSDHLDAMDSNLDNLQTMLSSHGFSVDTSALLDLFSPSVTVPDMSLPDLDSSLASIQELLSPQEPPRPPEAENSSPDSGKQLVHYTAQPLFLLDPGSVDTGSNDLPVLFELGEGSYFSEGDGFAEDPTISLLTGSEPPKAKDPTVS
Sequence of Hepatocyte nuclear factor 3-beta (Homo sapiens) (Q9Y261 whole entry, looked up): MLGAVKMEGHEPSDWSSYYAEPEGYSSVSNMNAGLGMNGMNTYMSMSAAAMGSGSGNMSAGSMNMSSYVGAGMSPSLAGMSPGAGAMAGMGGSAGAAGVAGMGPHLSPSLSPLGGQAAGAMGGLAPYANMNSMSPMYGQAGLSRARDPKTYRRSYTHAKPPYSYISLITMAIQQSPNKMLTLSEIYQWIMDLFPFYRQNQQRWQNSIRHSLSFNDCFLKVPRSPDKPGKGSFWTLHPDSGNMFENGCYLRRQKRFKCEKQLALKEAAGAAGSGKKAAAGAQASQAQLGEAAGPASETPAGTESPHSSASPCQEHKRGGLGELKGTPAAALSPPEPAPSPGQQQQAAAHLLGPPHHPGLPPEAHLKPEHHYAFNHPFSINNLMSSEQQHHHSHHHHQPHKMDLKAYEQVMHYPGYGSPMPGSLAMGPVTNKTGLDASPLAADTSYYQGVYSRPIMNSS
Sequence of Hypoxia-inducible factor 1-alpha (Homo sapiens) (Q16665 whole entry, looked up): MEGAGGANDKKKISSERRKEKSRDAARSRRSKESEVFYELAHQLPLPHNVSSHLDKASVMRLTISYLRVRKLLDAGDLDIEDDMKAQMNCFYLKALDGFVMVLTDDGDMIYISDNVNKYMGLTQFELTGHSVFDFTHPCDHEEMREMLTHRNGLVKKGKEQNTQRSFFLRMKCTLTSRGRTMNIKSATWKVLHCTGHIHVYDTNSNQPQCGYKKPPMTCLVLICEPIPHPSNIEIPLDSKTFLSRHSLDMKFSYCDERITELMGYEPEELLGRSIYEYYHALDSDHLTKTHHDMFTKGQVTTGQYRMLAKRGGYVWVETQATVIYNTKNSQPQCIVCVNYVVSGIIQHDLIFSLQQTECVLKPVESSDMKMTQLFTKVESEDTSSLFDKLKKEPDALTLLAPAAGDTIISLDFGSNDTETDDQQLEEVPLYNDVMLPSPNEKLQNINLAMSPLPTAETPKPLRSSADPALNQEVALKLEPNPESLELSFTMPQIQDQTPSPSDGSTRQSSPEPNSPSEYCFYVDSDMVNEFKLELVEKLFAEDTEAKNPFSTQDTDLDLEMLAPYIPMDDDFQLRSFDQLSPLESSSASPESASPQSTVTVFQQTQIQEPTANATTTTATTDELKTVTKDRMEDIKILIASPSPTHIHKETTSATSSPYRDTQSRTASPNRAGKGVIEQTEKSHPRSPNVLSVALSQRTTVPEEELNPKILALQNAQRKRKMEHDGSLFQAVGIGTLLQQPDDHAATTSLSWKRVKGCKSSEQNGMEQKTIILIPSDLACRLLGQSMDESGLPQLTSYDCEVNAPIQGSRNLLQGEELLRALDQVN

As to `O=C(NC(=O)c1cc(F)c(F)cc1Cl)Nc1cc(F)ccc1N1CCC(C(=O)O)CC1`, the outcome in experiment [1], in experiment [2], in experiment [3], in experiment [4], in experiment [5] and in experiment [6] was inactive. Moreover, the compound was classed as inactive in [7], in experiment [8], in [9], in [10], in experiment [11] and in experiment [12]. Besides, the compound was classed as inactive in experiment [13], in experiment [14], in experiment [15], in experiment [16], in experiment [17] and in [18].

Regarding `O=NN(c1ccccc1)c1ccccc1`, the result in experiment [1], in experiment [2], in experiment [3], in [4], in experiment [6] and in experiment [7] was inactive. The outcome in [8], in [9], in [10], in [11], in [12] and in experiment [13] was inactive. Also, the compound was called inactive in experiment [14], in [15], in experiment [16], in experiment [17] and in [18]. Besides, the half-maximal activity concentration (AC50) in experiment [5] is 26.1 µM (active).

As for `Oc1ccc(Cl)cc1Cl`, the result in [1], in experiment [2], in [3], in [4], in experiment [6] and in [7] was inactive. For the same compound, the result in [8], in [9], in experiment [10], in experiment [11], in [12] and in experiment [13] was inactive. In addition, the call in experiment [14], in experiment [15], in experiment [16], in experiment [17], in [19] and in [18] was inactive. Besides, the AC50 in experiment [5] was 75.9 µM (active).

As to `CN(C)c1nc(=O)n(C2CCCCC2)c(=O)n1C`, the outcome in experiment [1], in experiment [2], in experiment [3], in [4], in experiment [5] and in experiment [6] was inactive. Further, the outcome in experiment [7], in experiment [8], in [9], in [10], in [12] and in experiment [13] was inactive. Further, the outcome in [14], in experiment [20], in experiment [15], in experiment [16], in [17] and in experiment [19] was inactive. The compound was called inactive in experiment [18].

Regarding `CN(C)CCO`, the outcome in experiment [1], in experiment [2], in experiment [3], in [4], in experiment [5] and in experiment [6] was inactive. Also, the result in experiment [7], in experiment [8], in [9], in experiment [10], in experiment [11] and in experiment [12] was inactive. Further, the call in [13], in experiment [14], in experiment [15], in [16], in experiment [17] and in [19] was inactive. Further, the outcome in [18] was inactive.

Consider `CC(c1ccc(O)cc1)(c1ccc(O)cc1)c1ccc(O)cc1`, for which the AC50 in experiment [1] was 14.7 µM (active); in experiment [3], 12.8 µM (active); in [5], 0.0955 µM (active); in experiment [12], 16.1 µM (active); in [15] it was 18.6 µM (active); in experiment [17], 13.5 µM (active). Besides, the AC50 in experiment [18] is 11.1 µM (active). For the same compound, the outcome in experiment [2], in [4], in experiment [6], in [7], in experiment [8] and in experiment [9] was inactive. Also, the compound was called inactive in [10], in [11], in [13], in [14], in experiment [16] and in experiment [19].
